Consider eight compounds from PubChem BioAssay (NCI).

Experiment in all cases: NCI-60 one-dose screen, 48 h (100 = growth as untreated, 0 = no growth, -100 = all killed)
One test deals with NCI-H23 lung. The settings on record: 10 µM unless noted.
A further test deals with NCI-H226 lung. Particulars: 10 µM unless noted.
Another test concerns MDA-MB-231 breast. The settings on record: 10 µM unless noted.
Another test has as its system SF-268 CNS. Particulars: 10 µM unless noted.
The test system of a further test is SF-539 CNS. Particulars: 10 µM unless noted.
The next test relates to HCT-15 colon. The settings on record: 10 µM.
Another test has as its system HT29 colon. The settings on record: 10 µM unless noted.
A further test relates to SNB-75 CNS. Particulars: 10 µM unless noted.
Another test has as its system PC-3 prostate. Particulars: 10 µM unless noted.
For another test, the system named is SK-MEL-5 melanoma. Particulars: 10 µM unless noted.
A further test has as its system UACC-62 melanoma. Particulars: 10 µM unless noted.
Another test has as its system SK-MEL-28 melanoma. The settings on record: 10 µM unless noted.
In another test the test system is SN12C renal. The settings on record: 10 µM unless noted.
The next test deals with ACHN renal. The settings on record: 10 µM unless noted.
Another test deals with OVCAR-8 ovarian. Particulars: 10 µM unless noted.
In another test the test system is OVCAR-3 ovarian. Particulars: 10 µM unless noted.
The subject of the next test is NCI/ADR-RES ovarian. Particulars: 10 µM unless noted.
Another test has as its system MDA-MB-435 melanoma. The settings on record: 10 µM unless noted.
The next test deals with MCF7 breast. Particulars: 10 µM unless noted.
The next test deals with KM12 colon. Particulars: 10 µM unless noted.

About 83,000 compounds went through this panel and 20% of them were active in at least one assay; those are over-represented in the sample as a whole.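 Plates (96-well) were seeded with cells, treated with compound at one concentration, and incubated for 48 hours before percent growth was determined.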 Unmarked numbers belong to inactive results. The source made the active and inactive calls. How the source made its calls: active means growth percent below 10; inactive means the rest.

For the compound `COc1cc(C2CC(=O)Nc3nc(N)[se]c32)cc(OC)c1OC` (stereo not drawn), the growth in the test on NCI-H23 lung is 102%; in the test on NCI-H226 lung, 103%; in the test on MDA-MB-231 breast, 101%; with SF-268 CNS it was 101%; in the test with SF-539 CNS, 101%; with HCT-15 colon, 109%. For the same compound, the growth is 89.5% with HT29 colon; 98.9% in the test on SNB-75 CNS; 71.2% in the test with PC-3 prostate; 99% with SK-MEL-5 melanoma; 117% with UACC-62 melanoma; 111% in the test with SK-MEL-28 melanoma. The growth in the test with SN12C renal was 64.6%; in the test on ACHN renal, 103%; in the test on OVCAR-8 ovarian it was 58.8%; in the test with OVCAR-3 ovarian it was 101%; in the test on NCI/ADR-RES ovarian, 107%; with MDA-MB-435 melanoma it was 105%. For the same compound, the results for the growth in the test on MCF7 breast and with KM12 colon were 98.6% and 56.7%, respectively.

For the compound `CNC(=O)Oc1cc(C(C)C)ccc1Sc1ccc(C(C)C)cc1OC(=O)NC`, the growth in the test on NCI-H23 lung was 76.4%; in the test on NCI-H226 lung it was 83.2%; with MDA-MB-231 breast, 58.4%; in the test on SF-268 CNS it was 60.2%; in the test with SF-539 CNS, 56.8%; with HCT-15 colon, 28.6%. Also, the growth was 97.6% with HT29 colon; 52.1% in the test on SNB-75 CNS; 53.7% with PC-3 prostate; 33.1% with SK-MEL-5 melanoma; 47.2% in the test on UACC-62 melanoma; 66.3% in the test with SK-MEL-28 melanoma. The growth with SN12C renal was 85.3%; in the test with ACHN renal it was 81.6%; in the test on OVCAR-8 ovarian it was 66.9%; in the test with OVCAR-3 ovarian it was 69.2%; in the test with NCI/ADR-RES ovarian, 54.1%; with MDA-MB-435 melanoma it was 4.24% (active). In addition, the growth was 58.8% in the test on MCF7 breast and 57.9% in the test on KM12 colon.

Consider `N#[N+]c1nc2nc(N)[nH]c(=O)c2[nH]1`, for which the growth is 103% with NCI-H23 lung; 98% in the test with NCI-H226 lung; 107% with MDA-MB-231 breast; 104% with SF-268 CNS; 101% with SF-539 CNS; 97.9% in the test on HCT-15 colon. Further, the growth in the test with HT29 colon is 104%; with SNB-75 CNS, 92%; in the test with PC-3 prostate, 96.8%; with SK-MEL-5 melanoma, 92.5%; with UACC-62 melanoma, 97.7%; in the test with SK-MEL-28 melanoma it was 111%. Besides, the growth in the test with SN12C renal was 99.9%; with ACHN renal, 99.6%; in the test with OVCAR-8 ovarian, 100%; in the test on OVCAR-3 ovarian, 113%; with NCI/ADR-RES ovarian it was 101%; in the test with MDA-MB-435 melanoma, 100%. The growth was 90.7% in the test with MCF7 breast and 108% in the test on KM12 colon.

On to `CC(=O)O[C@H]1CCC2C3CCC4=C/C(=N/O)CCC4(C)C3CCC21C` (stereo partly drawn), for which the growth in the test on NCI-H23 lung is 90%; in the test on NCI-H226 lung it was 98.1%; in the test on MDA-MB-231 breast it was 110%; in the test on SF-268 CNS it was 75.9%; in the test on SF-539 CNS, 87.6%; in the test with HCT-15 colon it was 72.3%. Besides, the growth in the test on HT29 colon was 76%; in the test with SNB-75 CNS, 96.4%; with PC-3 prostate, 93.6%; in the test with SK-MEL-5 melanoma it was 87.4%; in the test on UACC-62 melanoma, 91.4%; with SK-MEL-28 melanoma, 103%. In addition, the growth in the test on SN12C renal is 103%; in the test on ACHN renal, 108%; in the test with OVCAR-8 ovarian, 99.3%; in the test with OVCAR-3 ovarian, 107%; in the test with NCI/ADR-RES ovarian, 70.8%; in the test with MDA-MB-435 melanoma it was 20.3%. For the same compound, the results for the growth in the test on MCF7 breast and with KM12 colon were 110% and 78%, respectively.

`N#CC1c2ccccc2C=CN1C(=O)c1ccc(N(CCCl)CCCl)cc1` (stereo not drawn): the growth in the test with NCI-H23 lung was 89.3%; in the test on NCI-H226 lung it was 78.2%; in the test with MDA-MB-231 breast it was 92.9%; with SF-268 CNS it was 95.9%; in the test on SF-539 CNS, 101%; in the test on HCT-15 colon it was 81.4%. Also, the growth was 98.7% in the test with HT29 colon; 79.6% in the test with SNB-75 CNS; 81.1% with PC-3 prostate; 84% with SK-MEL-5 melanoma; 71.7% in the test with UACC-62 melanoma; 94.6% with SK-MEL-28 melanoma. Also, the growth is 75.5% in the test on SN12C renal; 86.9% in the test with ACHN renal; 85.7% in the test with OVCAR-8 ovarian; 88.6% in the test with OVCAR-3 ovarian; 83.4% with NCI/ADR-RES ovarian; 79.4% in the test on MDA-MB-435 melanoma. For the same compound, the growth in the test with MCF7 breast was 83.5%; with KM12 colon it was 98%.

Turning to `Cc1ccc2oc(=O)c3c(c2c1)OC(N)=C(C#N)C3c1ccco1` (stereo not drawn), the growth was 98.3% with NCI-H23 lung; 91.9% in the test with NCI-H226 lung; 103% in the test on MDA-MB-231 breast; 101% in the test on SF-268 CNS; 101% in the test with SF-539 CNS; 103% with HCT-15 colon. Also, the growth with HT29 colon is 108%; with SNB-75 CNS it was 96.2%; with PC-3 prostate, 95.9%; in the test with SK-MEL-5 melanoma, 101%; with UACC-62 melanoma, 95.9%; in the test with SK-MEL-28 melanoma, 113%. Also, the growth in the test with SN12C renal is 101%; in the test on ACHN renal it was 101%; in the test with OVCAR-8 ovarian, 101%; in the test on OVCAR-3 ovarian, 104%; in the test on NCI/ADR-RES ovarian it was 102%; in the test with MDA-MB-435 melanoma, 105%. Moreover, the values for the growth with MCF7 breast and in the test with KM12 colon were 93.8% and 98.9%, respectively.

In the case of `NCCc1cc(O)c(O)cc1O`, the growth with NCI-H23 lung was 100%; in the test with NCI-H226 lung, 99.1%; in the test with MDA-MB-231 breast, 94.4%; in the test on SF-268 CNS, 104%; in the test with HCT-15 colon, 97.6%; in the test on HT29 colon, 98.8%. The growth was 95.9% with SNB-75 CNS; 82.3% with PC-3 prostate; 98.5% in the test on SK-MEL-5 melanoma; 114% in the test on SK-MEL-28 melanoma; 89.1% in the test with SN12C renal; 87.4% with ACHN renal. The growth with OVCAR-8 ovarian is 97.8%; in the test with OVCAR-3 ovarian, 111%; with NCI/ADR-RES ovarian, 101%; in the test on MDA-MB-435 melanoma, 108%; with MCF7 breast, 105%; with KM12 colon, 96.8%.

As for `O=S(=O)(F)c1ncnc2nc[nH]c12`, the growth was 95.5% with NCI-H23 lung; 89.6% in the test on NCI-H226 lung; 93.9% in the test on MDA-MB-231 breast; 70% with SF-268 CNS; 88.1% in the test on SF-539 CNS; 98.3% in the test on HCT-15 colon. Also, the growth in the test with HT29 colon is 101%; in the test on SNB-75 CNS, 87.3%; with PC-3 prostate, 93.7%; in the test on SK-MEL-5 melanoma, 96.2%; with UACC-62 melanoma, 89.8%; in the test with SK-MEL-28 melanoma, 97%. Further, the growth in the test on SN12C renal was 91.8%; with ACHN renal, 98.1%; with OVCAR-8 ovarian, 100%; with OVCAR-3 ovarian, 60.7%; with NCI/ADR-RES ovarian, 93.8%; with MDA-MB-435 melanoma, 100%. Further, the growth in the test on MCF7 breast was 84.1%; in the test with KM12 colon it was 81.8%.
